# GC-B act: GC-B (human) receptor activation; P20594; HEK293-GC-B cells, CNP EC30, cGMP TR-FRET; 0% at EC30 CNP, 100% saturating CNP; activation, % at 10 µM; actives 0.11% (n = 370,000);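 active = activation at 10 µM reaching about 35% in either raw or pattern-adjusted values, limit read from the data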
# NPR1 activator: GC-A (human) enzyme activation | P16066 | HEK293 GC-A cells, cGMP TR-FRET, EC30 ANP; 0% at EC30 ANP, 100% saturating ANP | activation, % at 10 µM | actives 0.14% (n = 370,000) | AID 1671463; in the data active = activation above about 40%
# PLC-gamma1 inh: PLC-gamma1 (human) inhibition, primary screen; P19174; purified PLC-gamma1, fluorogenic substrate, fluorescence; inhibition, % at 12.2 µM; actives 0.84% (n = 370,000); AID 720700; in the data active = inhibition above about 9.5%
# PLC-beta3 inh: inhibitors of human phospholipase C beta3. inhibition, % at 12.2 µM. Purified PLC-beta3, fluorogenic substrate, fluorescence. actives 0.18% (n = 370,000);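 also: 0% = median of compound wells on plate and 100% = full blocker control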
# Rce1 inhib: yeast Ras-converting enzyme inhibition; yeast membranes, quenched prenylated peptide cleavage fluorescence; calls only; actives 0.27% (n = 290,000);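 active = fall in fluorescence gain of 50% or more versus controls, with final raw signal at or below 3038400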;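 also: plate controls were neutral control wells for no effect and wells lacking membranes for full effect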
# PfM18AAP inh: blocks P. falciparum M18 aspartyl aminopeptidase; recombinant PfM18AAP, H-Glu-NHMec fluorogenic cleavage; actives 1.2% (n = 290,000); inhibition, % at 7.35 µM; AID 1822;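 active = inhibition above the campaign mean inhibition over all tested compounds plus 3 SD, cut at about 28% in these data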;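 also: 0% = plate median of test compound wells and 100% = 2 mM ZnCl2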
# PLCgamma1 ctr: inhibits human PLC-gamma1 in PLC-beta3 counter-screen. shares compounds with PLC-gamma1 inh. purified PLC-gamma1, fluorogenic substrate, fluorescence. inhibition, % at 12.3 µM. actives 3.1% (n = 3,300); in the data active = inhibition above about 9.5%
# PLCb3 confirm: human PLC-beta3 inhibition, confirmation; shares compounds with PLC-gamma1 inh; purified PLC-beta3, fluorogenic substrate fluorescence; inhibition, % at 12.3 µM; actives 1% (n = 3,300); AID 743261
# * hit, by the source's call; i = inactive; · = no result given. Only some compounds are listed: those with a hit (about 2.2% of all), similar ones and a draw of the others. Rule as the data show it, unless noted: active = inhibition above about 11%; inactive = the rest.
SMILES,GC-B act,NPR1 activator,PLC-gamma1 inh,PLC-beta3 inh,Rce1 inhib,PfM18AAP inh,PLCgamma1 ctr,PLCb3 confirm
Clc1nc(N2CCOCC2)ncc1Br,6,0,12*,-5,i,-4,-7,1
C=CCNC(=O)C(C(=O)OCC)C1CCCCC1 (stereo not drawn),3,-5,10*,14*,i,-5,-2,-8
COc1ccc(CCNC(=O)CCNS(=O)(=O)c2cccc3nsnc23)cc1OC,0,-1,11*,2,i,-1,-4,-4
O=C(CSc1ccc(-c2cccc([N+](=O)[O-])c2)nn1)N1CCCCC1,2,1,14*,0,i,2,-2,3
CC(=O)Nc1ccc(NC(=O)c2c(-c3ccccc3Cl)noc2C)cc1,1,-8,-1,-6,i,3,·,·
COc1ccc(CNCC#Cc2ccc(C(F)(F)F)cc2)c(OC)c1,4,3,-4,-5,·,·,·,·
CCN(CC)C(=O)CC[C@@H]1CC[C@]2(CCCN(C(=O)C3CCCCC3)C2)O1,-2,2,1,3,·,·,·,·
OCCCc1nc2ccccc2n1CCCCOc1ccccc1,-4,-1,11*,-2,i,2,-3,-5
COc1ccccc1CC(NC(C)=O)C(=O)NC1CCN(C(=O)Nc2cccc(F)c2)CC1 (stereo not drawn),6,3,-1,3,i,4,·,·
CC(=O)C1=C(C)N(CC(C)C)C(=S)NC1c1ccc(Br)cc1 (stereo not drawn),-14,-15,0,-1,·,·,·,·
COc1cc(/C=N/Nc2ccc([N+](=O)[O-])cc2S(=O)(=O)N2CCOCC2)cc(OC)c1OC,-1,2,3,5,i,-2,·,·
Cc1ccc(SCCNC(=O)C(C)C)cc1,-5,1,9.7*,5,i,2,-12,-2
CCN(CC)c1ccc(/C=N/N(c2ccccc2)c2ccccc2)c(O)c1,-2,0,-9,-8,i,0,·,·
O=C(O)c1cccc(Nc2ccncc2[N+](=O)[O-])c1,-7,3,11*,6,i,-12,-8,-2
Cc1cc(C)c(NC(=O)Nc2ccccc2C)c(Cl)c1,3,7,7,-1,i,-2,·,·
O=C1/C(=C\c2cccs2)SC(=S)N1C1CCS(=O)(=O)C1 (stereo not drawn),-1,-8,9.8*,0,i,9,-1,0
CCC(OC(=O)C(NC(=O)c1ccccc1)c1ccccc1)C(=O)Nc1cc(C)on1 (stereo not drawn),-2,-1,12*,0,i,-1,-8,-10
O=C(NCc1ccc(Cl)cc1)C1C2C=CC3(CN(Cc4ccccc4)C(=O)C13)O2 (stereo not drawn),1,3,2,2,·,·,·,·
N#Cc1ccc(NC(=O)OC2CC3CC2[C@H]2CCCCN2[C@H]3Cc2ccccc2)cc1 (stereo partly drawn),1,-7,-3,-3,·,·,·,·
COC(=O)[C@]12C[C@H](CC(=O)NCC34CC5CC(CC(C5)C3)C4)C(=O)N(Cc3ccccc3)C1=C[C@H](C(C)C)O[C@@H]2C1CC1,-7,-3,1,2,·,·,·,·
O=C1C2CC=CCC2C(=O)N1c1ncn[nH]1 (stereo not drawn),5,0,-1,2,i,10,·,·
Cc1ccc[n+](/C(=C\C(=C=[N-])C#N)C(=O)c2ccc(Cl)cc2)c1,-3,1,9.7*,6,i,-1,2,6
CCn1c(SCC(=O)Nc2ccccc2-c2ccccc2)nnc1-c1ccc(C)cc1,-6,-2,-2,-1,·,·,·,·
Cc1ccc(NC(=O)CN(C)C(=O)Cc2ccc(Cl)cc2Cl)cc1,-1,-2,11*,0,i,-8,-10,-6
COc1ccc(NC(=O)CSc2nc(C)cc(=O)[nH]2)cc1OC,-6,3,4,2,·,·,·,·
SMILES,GC-B act,NPR1 activator,PLC-gamma1 inh,PLC-beta3 inh,Rce1 inhib,PfM18AAP inh,PLCgamma1 ctr,PLCb3 confirm
Cc1c(N2C(=O)c3cccc4cccc(c34)C2=O)c(=O)n(-c2ccccc2)n1C,13,-1,9.8*,12*,i,-1,14*,5
CCOC(=O)C1=NOC(C(C)=O)(C(=O)N2CCOCC2)C1 (stereo not drawn),-1,-2,2,-3,·,·,·,·
Nc1c(C(=O)N2CCN(CCc3ccccc3)CC2)cnn1-c1ccccc1,12,6,-1,1,·,·,·,·
COC(=O)[C@]12C[C@H](CC(=O)NCCC(C)C)C(=O)N(Cc3ccc(Cl)cc3Cl)C1=C[C@H](C(C)(C)C)O[C@@H]2C,-11,-11,0,3,·,·,·,·
CC(=O)c1ccc(N2CCC(c3cc(-c4ccc(Cl)cc4Cl)n[nH]3)CC2)c([N+](=O)[O-])c1,-11,0,15*,1,i,3,6,6
O=C(NC(=Nc1nc2ccccc2o1)NC(=O)c1ccccc1)c1ccccc1,-1,1,2,1,i,1,·,·
CN(C(=O)COc1ccccc1C(=O)NCCOc1ccccc1)c1ccccc1,-8,-5,15*,17*,i,-7,6,12*
CCc1cccc(CC)c1NC(=S)NCCc1c(C)[nH]c2ccccc12,-11,-8,1,-2,i,-5,·,·
Cc1cccc(CC2S/C(=N/N=C/c3ccco3)N(c3ccccc3)C2=O)c1 (stereo not drawn),-8,4,11*,4,i,-14,0,-1
CN(C)N1C(=O)CC(NNC(=O)c2ccncc2)C1=O (stereo not drawn),1,-2,10*,3,i,5,-6,2
Cc1cccc(S(=O)(=O)N2CCCc3ccccc32)c1,0,-1,9.6*,-6,i,4,-2,4
COc1ccc(NS(=O)(=O)c2ccc(NC(=S)NC(=O)C(C)C)cc2)cc1,-4,-4,11*,5,i,6,-3,-2
Cc1ccccc1C(=O)N1CCN(c2ccc(NC(=O)c3ccco3)cc2Cl)CC1,4,5,-1,-4,i,4,·,·
Cc1nn(C)cc1S(=O)(=O)N1CCN(c2cccc(Cl)c2)CC1,4,-2,3,-4,i,1,·,·
CCNC(=O)C1(C)CCN1C(=O)CCc1cccc(Cl)c1 (stereo not drawn),0,0,14*,8,·,·,-8,-4
COCCNC(=O)CN(C(=O)CCC(=O)Nc1ccccn1)c1cc(C)ccc1C,0,-3,13*,10,i,-1,9,-1

# Assay outcomes (PubChem)
